# From PubChem BioAssay (Tox21)
# “And” between values parts separate entries of the source, which are not always exact repeats. Equal entries are not always repeated. Inconclusive results are not listed. Where a call stands in place of a potency, no number is given. Values without a mark were called inactive. The source made the active and inactive calls. Unless noted, the call rests on the fitted dose curve; in most records, active means well fitted curve in the direction sought with a large enough effect in the repeat runs; inconclusive means weak or mixed curves; inactive means no such curve, though single readings can be large; an effect the other way counts as inactive or inconclusive.
# Key:
# [1] = qHTS assay to identify small molecule antagonists of the thyroid receptor (TR) signaling pathway - cell viability counter screen (AID 743064); conditions: GH3.TRE-Luc viability, CellTiter-Fluor, 24 h; series mostly up to 70.3 µM; further: nearly all actives have a fitted effect of over 50% in size; further: potency means the concentration at half of the fitted maximal effect
# Procedure, shortened: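 GH3.TRE-Luc cells, 4 h pre-plating; cpd + T3 1 nM final; 37 °C 23.5 h; CellTiter-Fluor 30 min; fluorescence read.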
# [2] = qHTS assay to identify small molecule antagonists of the thyroid receptor (TR) signaling pathway (AID 743065); conditions: GH3.TRE-Luc, T3-stimulated luciferase inhibition, 23.5 h; series mostly up to 70.3 µM; further: nearly all actives have a fitted effect of over 55% in size; further: potency means the concentration at half of the fitted maximal effect
# Procedure, shortened: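 GH3.TRE-Luc rat pituitary cells (two TREs driving luciferase) were dosed with compound, then stimulated with 1 nM T3 (final) for 23.5 h at 37 C. ONE-Glo luminescence was the read-out, with CellTiter-Fluor fluorescence as the cytotoxicity counter-screen.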
# [3] = tested on: thyroid hormone receptor (rat, GH3 cells); assay: qHTS assay to identify small molecule agonists of the thyroid receptor (TR) signaling pathway (AID 743066; calls by dose curve); conditions: GH3.TRE-Luc cells, TR agonist luciferase, 24 h; series mostly up to 83.9 µM
# [4] = qHTS assay to identify small molecule antagonists of the estrogen receptor alpha (ER-alpha) signaling pathway - cell viability counter screen (AID 743074; calls by dose curve; further: nearly all actives have a fitted effect of over 45% in size); conditions: ERalpha-bla HEK293 viability, CellTiter-Glo luminescence, 18 h; series mostly up to 69.4 µM
# [5] = qHTS assay to identify small molecule antagonists of the estrogen receptor alpha (ER-alpha) signaling pathway using the BG1 cell line - cell viability counter screen (AID 743081); conditions: BG1Luc4E2 viability, CellTiter-Fluor, 22 h; series mostly up to 70.3 µM;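 further: compound given together with 17beta-estradiol as the ER stimulus; nearly all actives have a fitted effect of over 45% in size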
# [6] = molecular target: Aromatase (Homo sapiens) (UniProt P11511); assay: qHTS assay to identify aromatase inhibitors (AID 743083); conditions: MCF-7 aro ERE, testosterone-driven ERE luciferase, 24 h; series mostly up to 70.3 µM; further: nearly all actives have a fitted effect of over 55% in size
# [7] = qHTS assay to identify aromatase inhibitors - cell viability counter screen (AID 743084); conditions: MCF-7 aro ERE viability, CellTiter-Fluor, 24 h; series mostly up to 70.3 µM;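 further: cells stimulated with testosterone during compound exposure; nearly all actives have a fitted effect of over 55% in size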; further: potency means the concentration at half of the fitted maximal effect
# [8] = molecular target: Aryl hydrocarbon receptor (Homo sapiens) (UniProt P35869); assay: qHTS assay to identify small molecule that activate the aryl hydrocarbon receptor (AhR) signaling pathway (AID 743085); conditions: HepG2 AhR-luc (HG2L7.5c1), luciferase, 24 h; series mostly up to 70.3 µM; further: nearly all actives have a fitted effect of over 15% in size; further: potency means the concentration at half of the fitted maximal effect;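 on activation: HG2L7.5c1 human HepG2 liver cells with stably integrated DRE-driven firefly reporter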
# Procedure, shortened: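 Luminescence read-out: ONE-Glo reagent, 30 min at room temperature, in HG2L7.5c1 HepG2 reporter cells treated 24 h at 37C. Viability was measured beforehand by CellTiter-Fluor fluorescence after 30 min at 37C.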
# [9] = qHTS assay to identify small molecule that activate the aryl hydrocarbon receptor (AhR) signaling pathway - cell viability counter screen (AID 743086); conditions: HepG2-AhR-luc viability, CellTiter-Fluor, 24 h; series mostly up to 70.3 µM; further: nearly all actives have a fitted effect of over 45% in size; further: potency means the concentration at half of the fitted maximal effect
# Procedure, shortened: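 HepG2-AhR-luc (HG2L7.5c1) cells, 4000/well, treated 24 h at 37 C with compound; viability measured as CellTiter-Fluor fluorescence after 30 min in the same wells as the luciferase read.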
# [10] = molecular target: Peroxisome proliferator-activated receptor gamma (Homo sapiens) (UniProt P37231); assay: qHTS assay to identify small molecule agonists of the peroxisome proliferator-activated receptor gamma (PPARg) signaling pathway (AID 743094; active means well fitted activation curve with a large enough effect in the signal ratio in the repeat runs, not every such curve was filed as active; the % refers to the signal ratio); conditions: HEK293H PPARg-UAS-bla, beta-lactamase FRET ratio, 17 h; series mostly up to 57 µM
# Procedure, shortened: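 Cell-based bla reporter, HEK293H background, PPARg-driven UAS. Pre-incubation 5 h, 37C, 5% CO2. Compound 17 h, 37C. Substrate 1 h RT; fluorescence.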
# [11] = molecular target: Peroxisome proliferator-activated receptor gamma (Homo sapiens) (UniProt P37231); assay: qHTS assay to identify small molecule antagonists of the peroxisome proliferator-activated receptor gamma (PPARg) signaling pathway (AID 743191; calls by dose curve; further: nearly all actives have a fitted effect of over 30% in size); conditions: HEK293H PPARg-UAS-bla, beta-lactamase ratio, antagonist, 17 h; series mostly up to 62.6 µM
# Procedure, shortened: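 GeneBLAzer PPARg UAS-bla HEK293H cells, 5 h post-plating, exposed to compounds 17 h at 37C. LiveBLAzer B/G FRET substrate added for 1 h at room temperature; beta-lactamase reporter read by fluorescence intensity.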
# [12] = qHTS assay to identify small molecule antagonists of the peroxisome proliferator-activated receptor gamma (PPARg) signaling pathway - cell viability counter screen (AID 743194); conditions: PPARg-bla HEK293H viability, CellTiter-Glo luminescence, 17 h, co-treated with 50 nM rosiglitazone; series mostly up to 62.6 µM; further: nearly all actives have a fitted effect of over 55% in size
# Procedure, shortened: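 Cytotoxicity counter screen in PPARg-bla HEK293H cells, same wells as reporter assay. Compounds plus 50 nM rosiglitazone (final) for 17 h at 37 C, then viability read by CellTiter-Glo luminescence.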
# [13] = qHTS assay for small molecule agonists of the antioxidant response element (ARE) signaling pathway - cell viability counter screen (AID 743203; calls by dose curve; further: nearly all actives have a fitted effect of over 55% in size); conditions: ARE-bla HepG2 viability, CellTiter-Glo luminescence, 16 h; series mostly up to 73.3 µM
# Procedure, shortened: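 Measured in the same wells as the beta-lactamase ARE reporter, this read-out is CellTiter-Glo luminescence from HepG2 ARE-bla cells given compounds for 16 hrs.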
# [14] = qHTS assay for small molecule activators of the heat shock response signaling pathway - cell viability counter screen (AID 743209); conditions: HSE-bla HeLa viability, CellTiter-Glo luminescence, 5 h; series mostly up to 62.6 µM; further: nearly all actives have a fitted effect of over 50% in size
# Procedure, shortened: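 Same-well multiplex: after 2.5 h room-temperature incubation with LiveBLAzer B/G substrate and fluorescence reading, CellTiter-Glo reagent was added to HSE-bla HeLa cells that had received compound for 5 h at 37 C; luminescence read after 30 min.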
# [15] = qHTS assay for small molecule activators of the heat shock response signaling pathway (AID 743210; active means well fitted activation curve with a large enough effect in the signal ratio in the repeat runs, with a control signal flat, not every such curve was filed as active; the % refers to the signal ratio;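 further: HeLa cells with beta-lactamase reporter driven by heat shock elements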); conditions: HeLa HSE-bla reporter, beta-lactamase ratio, 5 h; series mostly up to 62.6 µM
# Procedure, shortened: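 Following overnight attachment, HSE-bla HeLa cells received test compounds for 5 h at 37 C; beta-lactamase activity was then detected via FRET substrate fluorescence.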
# [16] = qHTS assay to identify small molecule antagonists of the estrogen receptor alpha (ER-alpha) signaling pathway using the BG1 cell line (AID 743080; calls by dose curve; further: nearly all actives have a fitted effect of over 25% in size); conditions: BG1Luc4E2 ERE-luciferase antagonist mode, luminescence; series mostly up to 70.3 µM
# Procedure, shortened: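 Antagonist mode: compounds in DMSO were pinned onto BG1-Luc-4E2 cells alongside 17beta-estradiol agonist, incubated 21.5 h, and ERE-driven luciferase measured with ONE-Glo. Cytotoxicity was multiplexed using CellTiter-Fluor fluorescence.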
# [17] = qHTS assay for small molecule agonists of the antioxidant response element (ARE) signaling pathway (AID 743202; active means well fitted activation curve with a large enough effect in the signal ratio in the repeat runs, not every such curve was filed as active; the % refers to the signal ratio); conditions: HepG2 ARE-bla reporter, beta-lactamase FRET, 16 h; series mostly up to 73.3 µM
# Procedure, shortened: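 HepG2 ARE-bla cells; 16 h treatment at 37 C; FRET-based beta-lactamase fluorescence read after 2 h substrate incubation at room temperature.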
# [18] = molecular target: Estrogen receptor (Homo sapiens) (UniProt P03372); assay: qHTS assay to identify small molecule antagonists of the estrogen receptor alpha (ER-alpha) signaling pathway (AID 743069; active means well fitted curve in the direction sought with a large enough effect in the signal ratio in the repeat runs, not every such curve was filed as active; the % refers to the signal ratio); conditions: HEK293 ER-alpha-UAS-bla, beta-lactamase ratio, antagonist mode; series mostly up to 69.4 µM
# Procedure, shortened: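 In this cell-based reporter format, GripTite HEK293 cells harbouring ER-alpha-UAS-bla were grown overnight with 2% charcoal-stripped FBS, dosed with DMSO-dissolved compounds, then challenged with 17beta-estradiol. After 18 hr at 37C, beta-lactamase activity was detected by FRET fluorescence.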
# [19] = molecular target: Estrogen receptor (Homo sapiens) (UniProt P03372); assay: qHTS assay to identify small molecule agonists of the estrogen receptor alpha (ER-alpha) signaling pathway using the BG1 cell line (AID 743079); conditions: BG1Luc4E2 cells, ERE-luciferase agonist, 22 h; series mostly up to 70.3 µM; further: nearly all actives have a fitted effect of over 20% in size
# [20] = molecular target: Estrogen receptor (Homo sapiens) (UniProt P03372); assay: qHTS assay to identify small molecule agonists of the estrogen receptor alpha (ER-alpha) signaling pathway (AID 743075; calls by dose curve); conditions: HEK293 ER-alpha-UAS-bla, beta-lactamase FRET ratio, 18 h; series mostly up to 70.1 µM
# Peroxisome proliferator-activated receptor gamma (Homo sapiens), sequence (P37231 whole entry, looked up): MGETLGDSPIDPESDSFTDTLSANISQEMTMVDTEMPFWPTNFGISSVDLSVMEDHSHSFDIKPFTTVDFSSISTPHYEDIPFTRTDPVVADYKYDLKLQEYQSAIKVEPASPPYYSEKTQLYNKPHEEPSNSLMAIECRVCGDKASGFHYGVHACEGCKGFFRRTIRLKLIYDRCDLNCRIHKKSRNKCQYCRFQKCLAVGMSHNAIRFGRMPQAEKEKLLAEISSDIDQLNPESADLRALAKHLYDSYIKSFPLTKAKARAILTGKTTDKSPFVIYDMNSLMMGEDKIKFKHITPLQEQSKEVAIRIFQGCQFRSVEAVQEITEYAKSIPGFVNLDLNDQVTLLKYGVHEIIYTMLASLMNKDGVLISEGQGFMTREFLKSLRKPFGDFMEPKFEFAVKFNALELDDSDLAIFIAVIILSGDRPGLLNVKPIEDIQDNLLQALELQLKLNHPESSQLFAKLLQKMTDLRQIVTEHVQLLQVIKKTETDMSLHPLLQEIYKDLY
# Estrogen receptor (Homo sapiens), sequence (P03372 whole entry, looked up): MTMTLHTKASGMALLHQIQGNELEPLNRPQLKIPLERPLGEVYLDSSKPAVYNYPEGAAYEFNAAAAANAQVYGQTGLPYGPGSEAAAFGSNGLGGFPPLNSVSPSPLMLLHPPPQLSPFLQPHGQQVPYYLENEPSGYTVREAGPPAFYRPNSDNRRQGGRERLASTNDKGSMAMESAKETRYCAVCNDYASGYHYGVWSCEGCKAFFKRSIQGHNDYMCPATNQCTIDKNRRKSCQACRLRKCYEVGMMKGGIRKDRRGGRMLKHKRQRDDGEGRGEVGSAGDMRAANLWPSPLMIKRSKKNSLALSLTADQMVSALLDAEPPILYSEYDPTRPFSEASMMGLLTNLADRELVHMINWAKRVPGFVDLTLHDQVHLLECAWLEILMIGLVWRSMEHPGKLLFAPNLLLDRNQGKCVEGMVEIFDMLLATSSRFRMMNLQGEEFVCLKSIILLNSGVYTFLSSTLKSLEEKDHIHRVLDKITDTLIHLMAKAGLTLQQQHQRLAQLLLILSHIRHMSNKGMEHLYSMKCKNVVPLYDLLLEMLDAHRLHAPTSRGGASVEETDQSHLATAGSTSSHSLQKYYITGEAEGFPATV
# Aromatase (Homo sapiens), sequence (P11511 whole entry, looked up): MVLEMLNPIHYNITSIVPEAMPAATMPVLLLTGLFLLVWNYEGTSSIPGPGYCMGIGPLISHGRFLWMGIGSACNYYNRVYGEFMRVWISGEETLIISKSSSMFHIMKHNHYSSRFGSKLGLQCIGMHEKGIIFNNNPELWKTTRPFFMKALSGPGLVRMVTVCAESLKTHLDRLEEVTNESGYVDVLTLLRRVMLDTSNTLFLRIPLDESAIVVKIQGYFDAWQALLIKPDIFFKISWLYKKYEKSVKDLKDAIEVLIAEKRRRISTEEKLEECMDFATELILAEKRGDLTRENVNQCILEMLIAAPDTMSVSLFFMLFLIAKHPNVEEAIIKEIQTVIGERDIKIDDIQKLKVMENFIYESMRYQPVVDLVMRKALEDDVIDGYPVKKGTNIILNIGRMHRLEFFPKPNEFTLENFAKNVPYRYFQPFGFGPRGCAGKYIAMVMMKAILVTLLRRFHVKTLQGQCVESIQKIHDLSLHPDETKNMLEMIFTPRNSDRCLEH
# Aryl hydrocarbon receptor (Homo sapiens), sequence (P35869 whole entry, looked up): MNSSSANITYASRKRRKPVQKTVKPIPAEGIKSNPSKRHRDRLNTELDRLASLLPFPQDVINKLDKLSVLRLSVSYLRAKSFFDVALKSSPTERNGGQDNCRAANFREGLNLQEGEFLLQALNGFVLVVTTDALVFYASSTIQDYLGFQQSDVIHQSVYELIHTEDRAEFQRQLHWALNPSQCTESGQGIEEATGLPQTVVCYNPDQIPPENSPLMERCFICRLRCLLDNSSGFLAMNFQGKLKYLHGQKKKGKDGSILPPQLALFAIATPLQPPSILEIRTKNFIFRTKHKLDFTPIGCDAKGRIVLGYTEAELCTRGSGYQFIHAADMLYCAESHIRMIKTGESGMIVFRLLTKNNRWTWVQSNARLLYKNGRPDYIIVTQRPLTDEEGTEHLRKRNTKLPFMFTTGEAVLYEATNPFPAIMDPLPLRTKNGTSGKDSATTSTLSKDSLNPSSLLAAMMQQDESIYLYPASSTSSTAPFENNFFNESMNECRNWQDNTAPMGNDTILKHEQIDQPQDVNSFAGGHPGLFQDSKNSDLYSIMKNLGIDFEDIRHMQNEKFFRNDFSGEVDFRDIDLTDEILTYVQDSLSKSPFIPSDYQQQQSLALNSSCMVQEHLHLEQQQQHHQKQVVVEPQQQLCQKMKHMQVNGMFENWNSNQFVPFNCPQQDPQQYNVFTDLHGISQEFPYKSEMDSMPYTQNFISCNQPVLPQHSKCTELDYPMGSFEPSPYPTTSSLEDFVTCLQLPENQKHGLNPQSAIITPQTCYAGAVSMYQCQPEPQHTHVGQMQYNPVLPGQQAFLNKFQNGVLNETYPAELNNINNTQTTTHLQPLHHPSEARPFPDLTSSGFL
Compound,Potency [1],Potency [2],outcome [3],Potency [4],outcome [5],outcome [6],Potency [7],Potency [8],Potency [9],Potency [10],Potency [11],outcome [12],outcome [13],outcome [14],outcome [15],Potency [16],Potency [17],Potency [18],Potency [19],Potency [20]
CN(C)[C@@H]1C(=O)C(C(=O)NCN2CCCC2)=C(O)[C@@]2(O)C(=O)C3=C(O)c4c(O)cccc4[C@@](C)(O)C3C[C@@H]12 (some centres undefined),inactive,inactive,inactive,inactive,inactive,inactive,inactive,inactive,inactive,inactive,inactive,inactive,inactive,inactive,inactive,–,–,–,–,–
CCCCCC(C)N (centres undefined),inactive,inactive,inactive,inactive,inactive,inactive,inactive,inactive,inactive,inactive,inactive,inactive,inactive,inactive,inactive,inactive,inactive,–,–,–
CNCCO,inactive,inactive,inactive,inactive,inactive,inactive,inactive,inactive,inactive,inactive,inactive,inactive,inactive,inactive,inactive,–,–,–,–,–
CNC(=O)Nc1ccc(Cl)c(Cl)c1,inactive,30.6 µM (active),inactive,inactive,inactive,inactive,inactive,54.5 µM (active),inactive,inactive,–,inactive,inactive,inactive,inactive,–,inactive,inactive,inactive,–
CCCCCCCCN1CCCC1=O,inactive,inactive,inactive,inactive,inactive,inactive,inactive,inactive,inactive,inactive,inactive,inactive,inactive,inactive,inactive,–,–,–,–,–
NS(=O)(=O)Cc1noc2ccccc12,inactive,inactive,inactive,inactive,inactive,inactive,inactive,inactive,inactive,inactive,inactive,inactive,inactive,inactive,inactive,–,inactive,–,–,–
CC/C=C\CCOC(C)OCC (centres undefined),inactive,inactive,inactive,inactive,inactive,inactive,inactive,inactive,inactive,inactive,inactive,inactive,–,inactive,inactive,inactive,–,inactive,inactive,–
CCOC(=O)c1cnc2c(cnn2CC)c1NN=C(C)C,inactive,inactive,inactive,inactive,inactive,inactive,inactive,29.8 µM (active),inactive,inactive,inactive,inactive,inactive,inactive,inactive,–,inactive,–,inactive,inactive
O=C(c1ccccc1)C1(O)CCCCC1,inactive,inactive,inactive,inactive,inactive,inactive,inactive,inactive,inactive,inactive,inactive,inactive,inactive,inactive,inactive,–,–,–,–,–
CCC(=O)OCc1ccccc1,inactive,inactive,inactive,inactive,inactive,inactive,inactive,inactive,inactive,inactive,inactive,inactive,inactive,inactive,inactive,–,inactive,–,–,–
CCOC(=O)OC(C)OC1=C(C(=O)Nc2ccccn2)N(C)S(=O)(=O)c2ccccc21 (centres undefined),inactive,inactive,inactive,–,inactive,inactive,inactive,inactive,inactive,inactive,inactive,inactive,inactive,–,inactive,–,inactive,inactive,–,inactive
CC(=O)O[C@@]12CO[C@@H]1C[C@H](O)[C@@]1(C)C(=O)[C@H](O)C3=C(C)[C@@H](OC(=O)[C@H](O)[C@@H](NC(=O)OC(C)(C)C)c4ccccc4)C[C@@](O)([C@@H](OC(=O)c4ccccc4)[C@H]21)C3(C)C,29.8 nM (active) and 106 nM (active),0.0298 µM (active),inactive,–,inactive,inactive,26.6 µM (active),inactive,33.5 µM (active) and 26.6 µM (active),inactive,inactive,inactive,inactive,inactive,inactive,–,–,inactive,inactive,inactive
CCOC(=O)c1ccccc1,inactive,inactive,inactive,inactive,inactive,inactive,inactive,–,–,inactive,inactive,inactive,inactive,inactive,inactive,–,inactive,inactive,–,inactive
C[C@H]1C[C@H]2[C@@H]3CCC4=CC(=O)C=C[C@]4(C)[C@H]3C(=O)C[C@]2(C)[C@@]1(O)C(=O)CO,inactive,inactive,inactive,–,inactive,inactive,inactive,inactive,inactive,inactive,inactive,inactive,inactive,inactive,inactive,–,inactive,inactive,inactive,inactive
CC1CCC(CO)CC1 (centres undefined),inactive,inactive,inactive,inactive,inactive,inactive,inactive,inactive,inactive,–,–,inactive,inactive,inactive,inactive,–,inactive,–,inactive,inactive
